High-throughput results: PubChem BioAssay, National Center for Advancing Translational Sciences (NCATS)
FLuc modulator – firefly luciferase modulation, counter-screen for miR-21 project; P08659; purified FLuc, Km substrates, luminescence inhibition; Potency, µM (highest dose often 57.5 µM), most hits filed as inhibitors; 360,000 compounds, 6.9% hits; AID 588342; further: nearly all actives have a fitted effect of over 55% in size
Target sequence (P08659 whole entry, looked up): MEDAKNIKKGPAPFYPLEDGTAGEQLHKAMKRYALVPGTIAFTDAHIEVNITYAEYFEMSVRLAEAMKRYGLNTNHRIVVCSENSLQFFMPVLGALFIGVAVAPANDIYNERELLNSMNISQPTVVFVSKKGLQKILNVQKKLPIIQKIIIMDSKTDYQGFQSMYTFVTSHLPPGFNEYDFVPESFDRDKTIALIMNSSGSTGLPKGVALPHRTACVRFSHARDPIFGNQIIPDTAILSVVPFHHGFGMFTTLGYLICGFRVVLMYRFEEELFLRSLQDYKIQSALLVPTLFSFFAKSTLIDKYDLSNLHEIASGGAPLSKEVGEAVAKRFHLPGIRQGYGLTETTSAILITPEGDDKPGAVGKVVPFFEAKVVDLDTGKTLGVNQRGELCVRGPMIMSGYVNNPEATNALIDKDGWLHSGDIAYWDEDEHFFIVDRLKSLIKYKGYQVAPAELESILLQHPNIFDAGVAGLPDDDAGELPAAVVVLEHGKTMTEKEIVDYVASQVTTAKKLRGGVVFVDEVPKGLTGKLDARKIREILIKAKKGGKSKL
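Purified P. pyralis luciferase, 10 nM final, with Km-level 10 uM D-luciferin and 10 uM ATP in 50 mM Tris acetate pH 7.5, 10 mM Mg acetate, 0.01% Tween-20, 0.05% BSA; 6-point qHTS titration about 60 µM downward; luminescence read.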
Rab9 promoter act – activators of Rab9 promoter; Potency, µM (titrated, usually from 9.22 µM), hits mostly activators; 320,000 compounds, 2.8% hits; Huh7 Rab9 promoter-luciferase reporter, luminescence, 24 h; further: nearly all actives have a fitted effect of over 60% in size
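Huh7 reporter line, Rab9 promoter upstream of luciferase. Compound exposure 24 h at 37 °C in reduced-serum medium with 10% FBS. Read-out: luminescence.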
SMN2 splice up – increases expression of the SMN2 splice variant; Potency, µM (top dose mostly 46.1 µM), usual class: activators; HEK293 SMN2-luciferase splicing reporter, luminescence, 30-36 h; 210,000 compounds, 2.8% hits; further: nearly all actives have a fitted effect of over 55% in size
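HEK293 cells carry an SMN2 minigene-luciferase reporter in which exon 7 inclusion puts luciferase in frame. Cells were seeded at 2000 cells/well, attached for 10-12 hours, then exposed to compounds for 30-36 hours at 37C before ONE-Glo luminescence.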
ELG1 genotoxic – induces genotoxicity in HEK293T cells with luciferase-tagged ELG1 | Potency, µM (series often up to 46 µM), most hits filed as activators | AID 504466 | HEK293T ELG1-luciferase reporter, luminescence, 16 h | 330,000 compounds, 1.3% hits; further: nearly all actives have a fitted effect of over 60% in size
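Step 1: seed 2,000 HEK293T ELG1-luciferase cells per well. Step 2: add compound or DMSO, incubate 16 hr at 37 °C. Step 3: ONE-Glo, 30 min at room temperature, read luminescence.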
ELG1 DNA repair – blocks ELG1-dependent DNA repair in HEK293T cells | 330,000 compounds, 2.3% hits | HEK293T ELG1-luciferase reporter, luminescence, 16 h; DNA damage induced by 5-fluorouridine | Potency, µM (titrated, usually from 46.1 µM), most hits filed as inhibitors; further: nearly all actives have a fitted effect of over 55% in size
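Overnight (16 hr) co-exposure of 2,000 cells/well to 5-fluorouridine and compound at 37 °C preceded detection. Luciferase was quantified via ONE-Glo luminescence; loss of signal denotes inhibition.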
NPC1 prom act – activates the NPC1 promoter; Potency, µM (top dose mostly 9.22 µM), most hits filed as activators; Huh7 NPC1 promoter luciferase reporter, 24 h; 320,000 compounds, 2.4% hits; AID 485313; further: nearly all actives have a fitted effect of over 60% in size
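In 1536-well qHTS, Huh7 cells harboring an NPC1 promoter–luciferase construct received compound for 24 h; activation was quantified by luminescence following luciferase reagent addition.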
Numbers stand for hits; 0 = inactive; ? = inconclusive; - = no result shown; [ ] = another dose, or the depositor's remark. In the library only some 9.2% were active in any assay of this set; here they are far more common. The call rests on the fitted dose curve; in most records, active means well fitted curve in the direction sought with a large enough effect; inconclusive means small, poorly fitted or top-dose-only effect, or another doubt; inactive means no such curve, though single readings can be large; an effect the other way counts as inactive or inconclusive.

SMILES	FLuc modulator	Rab9 promoter act	SMN2 splice up	ELG1 genotoxic	ELG1 DNA repair	NPC1 prom act
Cc1ccc(C(=O)/C=C/c2ccc(-c3ccc(C)cc3)o2)cc1	0	0	0[1.84 µM]	0	0	0
COc1ccc(-c2nc(-c3cccc(C)c3)no2)cc1OC	4.3µM	4.5µM	13µM	?	?	0.79µM
O=C1OC(c2cccs2)=N/C1=C\c1ccc(-c2ccccc2Cl)o1	0	0	0	0	0	0
COc1ccc(CC(C)N2CCN(Cc3ccccc3)CC2)cc1OC (centres undefined)	0	0	-	0	0	0
COc1ccc(CCC(=O)N2CCc3ccccc32)cc1	9.5µM	?	0	?	?	?
O=C(NNC(=O)C12CC3CC(CC(C3)C1)C2)c1ccccc1F	0	0	-	0	0	0
Cc1cc(C)cc(NC(=O)COC(=O)c2n[nH]c3ccccc23)c1	?	?	0	0	?	?
Cc1cccc(OCC(=O)NCC(=O)N/N=C/c2cc(Br)ccc2OCc2ccccc2)c1	0	0	0	0	25.9µM	0
COc1ccc(-c2cc3ccc(OCc4nn[nH]n4)cc3oc2=O)cc1OC	15µM	0	0	0	0	0
CC1(C)CC(=O)c2sc(NC(=O)c3ccccc3)nc2C1	1.9µM	0.71µM	13µM	?	?	0.45µM
CCN(CC)S(=O)(=O)c1ccc(/C=C/C(=O)Nc2ccc(N3CCOCC3)cc2)cc1	0	0	-	0	5.2µM	0
Oc1oc(-c2ccco2)nc1C=Nc1cccc(Cl)c1	15µM	0	0	0	0	0
COc1cccc(CN(C)C(=O)c2ccccc2Sc2ccccc2C#N)c1OC	8.49µM	0.447µM	-	0	?	0.316µM
CC(C)(C)NC(=O)c1cccc(NC(=O)c2cccc(O)c2)c1	?	0	0	0	?	0
COc1ccc(-c2cc(C(=O)Nc3cnn(Cc4ccc(F)cc4)c3)no2)cc1OC	0	-	0	-	-	-
Cc1ccc(NC(=O)Nc2cccnc2)cc1NC(=O)Nc1cccnc1	?	0	-	0	8.2µM	0
Cc1ccc(C)c(Cn2c(-c3cccs3)nc3ccccc32)c1	0	-	0	-	-	-
N#C/C(=C/c1cn(CC(=O)O)c2ccccc12)C(=O)Nc1ccccc1	15.1µM	0	-	0	0	0
CCN1C(=NCCc2cccs2)N[C@@H](CCc2ccccc2)[C@H](C(=O)NCCc2cccs2)[C@H]1C	0	0	-	-	-	0
O=C(O)c1ccc(S(=O)(=O)NCc2ccc3c(c2)OCO3)cc1	0	0	-	0	0	0
COc1ccc(NC(=O)COC(=O)C2CC3C=CC2C3)cc1 (centres undefined)	16.9µM	0	0	0	?	0
Cc1ccc(NC(=O)CCCn2c(=O)c3cccn3c3ccccc32)cc1C	0	-	-	-	-	-
COc1ccc(Sc2ccc(/C=C3\C(=O)NN(c4ccccc4)C3=O)o2)cc1	0	0	0	0	0	0
CC(C)(C)OC(=O)NCc1ccc(CNC(=O)c2[nH]cnc2C(=O)NCC(=O)OCc2ccccc2)cc1	0	0	-	0	8.2µM	0
CC(C)CC(C(=O)NC1CCCC1)N(Cc1cccs1)C(=O)c1snc(C(N)=O)c1N (centres undefined)	0	0	0	0	18µM	0
SMILES	FLuc modulator	Rab9 promoter act	SMN2 splice up	ELG1 genotoxic	ELG1 DNA repair	NPC1 prom act
COc1cccc(/C=N/NC(=S)Nc2cccc(C(=O)O)c2)c1O	0.19µM	0	16µM	0	?	0
COc1ccc(NC(=O)Cn2cc(S(=O)(=O)Cc3ccc(F)cc3)c3ccccc32)cc1OC	0	-	-	-	-	-
COc1ccc(/C=C2\CCc3c2nc2ccccc2c3C(=O)O)cc1OC	0.3µM	0.32µM	-	4.1µM	?	0.4µM
COc1cc(C(=O)NC(=S)Nc2ccc(Cc3ccncc3)cc2)cc(OC)c1OC	0	0	-	0	13µM	0
CN(C)c1ccc(NC(=O)Nc2csc3ccccc23)cc1	2.7µM	?	-	?	?	0
CCOc1ccc2nc(N=NC3=C(O)CC(C)(C)CC3=O)sc2c1	?	0	0	0	?	0
CC(C)CCOc1cccc(OCC(=O)Nc2ccncc2)c1	0	0	-	0	?	0
O=C(COc1ccc([N+](=O)[O-])cc1)Nc1cccc2nsnc12	0	0	-	0	0	0
COc1ccc(CN(CCC(c2ccccc2)C2CCOC(C)(C)C2)C(C)=O)cc1 (centres undefined)	0	0	0	0	16µM	0
COc1ccccc1CNc1ncnc2c1nnn2C	0	-	-	-	-	-
COCCNC(=O)C(=O)Nc1cccc(Br)c1	0	0	0	?	?	0
Cc1ccc(NC(=O)c2cc3c([nH]c2=O)CC(C)(C)CC3=O)c(C)c1	0	-	0	-	-	-
O=C(c1ccco1)N1CCN(C(=S)Nc2ccc(F)c(Cl)c2)CC1	0	0	-	0	0	0
CN(C)S(=O)(=O)c1cccc(NC(=O)c2cnccn2)c1	0	?	0	0	0	0
CCOc1ccccc1N(C)C(=O)Cn1cnc2sc(C)c(S(=O)(=O)N3CCC(C)CC3)c2c1=O	0	-	0	-	-	-
O=C(NCCc1ccccc1)C(=Cc1ccc(C(=O)O)cc1)C(=O)NCCc1ccccc1	0	0	0	0	0	0
Cc1ccc(C(=O)OCC(=O)c2c[nH]c3ccccc23)cc1S(=O)(=O)N1CCCCC1	?	0	0	0	26µM	0
NC(=NCc1ccco1)NC(=O)c1ccc(Cl)cc1	17µM	?	-	?	?	?
Fc1cccc(Cc2noc(CN3CCCCC3c3ccccn3)n2)c1 (centres undefined)	23.9µM	?	-	?	?	?
N#Cc1cccc(-c2csc(N3CCC(C(N)=O)CC3)n2)c1	0	-	-	-	-	-
[O-]/C(=C(\C(=S)Nc1ccc(SC(F)F)cc1)[n+]1ccccc1)c1ccc(Cl)cc1Cl	0	0	0	0	15µM	0
Cc1nn(-c2ccccc2)nc1-c1nnc(-c2ccc(C(F)(F)F)cc2)o1	0	0	-	0	0	0
COc1ccc(OC)c(NC(=O)Nc2nnc(N3CCC(C)CC3)s2)c1	23.9µM	0	0	0	0	0
COc1ccc(-c2cc(=O)c3c(OC)c(OC)c(OC)c(OC)c3o2)cc1OC	0	0	0	0	?	0
COc1cc(/C=C2/C(=O)NN(c3ccc(F)cc3)C2=O)cc(Cl)c1O	21µM	0	-	0	0	0
SMILES	FLuc modulator	Rab9 promoter act	SMN2 splice up	ELG1 genotoxic	ELG1 DNA repair	NPC1 prom act
Cc1ccc2oc3nc(C)c(C(=O)O)cc3c(=O)c2c1	13.5µM	2.24µM	5.62µM	0	?	2.82µM
Cc1ccc(C)n1-c1ccc(NC(=O)c2ccccc2)cc1	8.49µM	?	11.2µM	?	?	0
CCc1nnc(NC(=O)c2ccc(Br)o2)s1	?	?	-	0	?	0
Cc1cc2sc(NC(=O)c3ccco3)nc2cc1Cl	1.35µM	1.12µM	-	?	?	1.41µM
COc1ccc(C(=O)N/C(=C/c2ccc(Cl)cc2)C(=O)Nc2ccc(C(=O)O)cc2)cc1	0	0	-	0	0	0
CN(CC(=O)Nc1ccccc1Br)C(=O)c1cc([N+](=O)[O-])ccc1N1CCOCC1	0	0	-	0	0	0
O=C(CSc1nc2ccccc2[nH]1)N1CCN(c2ccccc2)CC1	0	0	0	0	0	0
